Consider eleven compounds from the supplement of paper PMC10981050.

“And” between values parts separate entries of the source, which are not always exact repeats. Equal values may be shown once.

Common to all, as to test: cell viability relative to vehicle control; higher = less cytotoxic
What all share (settings): 10 µM

In one test the test system is K562. Summed up: (§1)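 Screening covered the Selleck bioactive, kinase and epigenetic probe libraries, less identity-inconsistent compounds, on CRISPR-edited mutant clones and isogenic wild-type clones of four leukaemia lines. Cells, at 2000 per well in 50 µL medium, received a single 10 µM acoustically dispensed dose. After 48 h the supernatant was removed and CellTiter-Glo luminescence was read. Viability was analysed in Genedata Screener as percent of the on-plate vehicle control.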

In the next test the test system is MARIMO. Summed up: as §1
The test system of a further test is MOLM14. The procedure, abridged: as §1
The subject of another test is OCI-AML2. The procedure, abridged:
as §1

In general, cell viability refers to a read-out of living cells in per cent, often relative to untreated cells. For `COc1ccc2[nH]c(=O)oc2c1` [Coixol], the cell viability in the test on K562 (SRSF2 genotype: SRSF2 P95H/wt) is 94.8% and 103%; in the test with K562 (SRSF2 genotype: SRSF2 wt/wt), 95%; in the test on MARIMO (SRSF2 genotype: SRSF2 P95H/wt), 97.8%; with MARIMO (SRSF2 genotype: SRSF2 wt/wt), 96.3%; in the test with MOLM14 (SRSF2 genotype: SRSF2 P95H/wt) it was 103%; with MOLM14 (SRSF2 genotype: SRSF2 wt/wt), 98.2%. The results for the cell viability in the test with OCI-AML2 (SRSF2 genotype: P95H/wt) and in the test on OCI-AML2 (SRSF2 genotype: wt/wt) were 102% and 93.9%, respectively.
Take `Cc1ncc([N+](=O)[O-])n1CC(O)CCl` (stereo not drawn) [Ornidazole]: the cell viability in the test on K562 (SRSF2 genotype: SRSF2 P95H/wt) was 96.6% and 100%; in the test with K562 (SRSF2 genotype: SRSF2 wt/wt), 94.7%; in the test with MARIMO (SRSF2 genotype: SRSF2 P95H/wt), 102%; in the test on MARIMO (SRSF2 genotype: SRSF2 wt/wt) it was 104%; in the test with MOLM14 (SRSF2 genotype: SRSF2 P95H/wt), 91.9%; with MOLM14 (SRSF2 genotype: SRSF2 wt/wt), 105%. Moreover, the cell viability was found to be 103% in the test on OCI-AML2 (SRSF2 genotype: P95H/wt) and 106% in the test on OCI-AML2 (SRSF2 genotype: wt/wt).
As to `CC(C(=O)O)c1ccc(-c2ccccc2)c(F)c1` (stereo not drawn) [Flurbiprofen], the cell viability with K562 (SRSF2 genotype: SRSF2 P95H/wt) is 107% and 105%; with K562 (SRSF2 genotype: SRSF2 wt/wt) it was 103%; in the test on MARIMO (SRSF2 genotype: SRSF2 P95H/wt), 106%; with MARIMO (SRSF2 genotype: SRSF2 wt/wt) it was 99%; in the test on MOLM14 (SRSF2 genotype: SRSF2 P95H/wt) it was 104%; in the test on MOLM14 (SRSF2 genotype: SRSF2 wt/wt), 105%. The results for the cell viability with OCI-AML2 (SRSF2 genotype: P95H/wt) and with OCI-AML2 (SRSF2 genotype: wt/wt) were 108% and 102%, respectively.
As for `Cc1cc(O)cc(O)c1` [Orcinol], the cell viability is 110% and 104% in the test with K562 (SRSF2 genotype: SRSF2 P95H/wt); 104% in the test on K562 (SRSF2 genotype: SRSF2 wt/wt); 100% with MARIMO (SRSF2 genotype: SRSF2 P95H/wt); 98.8% in the test on MARIMO (SRSF2 genotype: SRSF2 wt/wt); 113% in the test on MOLM14 (SRSF2 genotype: SRSF2 P95H/wt); 107% with MOLM14 (SRSF2 genotype: SRSF2 wt/wt). In addition, the figures for the cell viability with OCI-AML2 (SRSF2 genotype: P95H/wt) and with OCI-AML2 (SRSF2 genotype: wt/wt) were 98.7% and 107%, respectively.
As to `COc1ccc(-c2cc(=O)c3c(O)c(OC)c(O)cc3o2)cc1OC` [Eupatilin], the cell viability in the test on K562 (SRSF2 genotype: SRSF2 P95H/wt) is 101% and 99.5%; in the test on K562 (SRSF2 genotype: SRSF2 wt/wt), 97%; with MARIMO (SRSF2 genotype: SRSF2 P95H/wt), 92.3%; in the test with MARIMO (SRSF2 genotype: SRSF2 wt/wt), 98.2%; with MOLM14 (SRSF2 genotype: SRSF2 P95H/wt) it was 48.7%; in the test on MOLM14 (SRSF2 genotype: SRSF2 wt/wt), 60.2%. Also, the cell viability in the test with OCI-AML2 (SRSF2 genotype: P95H/wt) amounted to 69.4%; in the test on OCI-AML2 (SRSF2 genotype: wt/wt) it was 71.2%.
`C[C@@H]1C[C@H]2[C@@H]3CCC4=CC(=O)C=C[C@]4(C)[C@@]3(Cl)[C@@H](O)C[C@]2(C)[C@@]1(OC(=O)c1ccco1)C(=O)CCl` [Mometasone furoate]: the cell viability is 91.2% and 98.8% in the test with K562 (SRSF2 genotype: SRSF2 P95H/wt); 92.2% in the test with K562 (SRSF2 genotype: SRSF2 wt/wt); 87.8% in the test with MARIMO (SRSF2 genotype: SRSF2 P95H/wt); 103% with MARIMO (SRSF2 genotype: SRSF2 wt/wt); 82.7% with MOLM14 (SRSF2 genotype: SRSF2 P95H/wt); 79% in the test with MOLM14 (SRSF2 genotype: SRSF2 wt/wt). For the same compound, the values for the cell viability in the test on OCI-AML2 (SRSF2 genotype: P95H/wt) and in the test with OCI-AML2 (SRSF2 genotype: wt/wt) were 113% and 118%, respectively.
Take `O=C1C[C@@H]2[C@@H](CO)[C@H](O)C[C@@H]2O1` [Corey Lactone Diol]: the cell viability in the test on K562 (SRSF2 genotype: SRSF2 P95H/wt) was 110%; in the test on K562 (SRSF2 genotype: SRSF2 wt/wt) it was 101%; in the test on MARIMO (SRSF2 genotype: SRSF2 P95H/wt), 105%; with MARIMO (SRSF2 genotype: SRSF2 wt/wt) it was 110%; in the test with MOLM14 (SRSF2 genotype: SRSF2 P95H/wt), 102%; in the test with MOLM14 (SRSF2 genotype: SRSF2 wt/wt), 108%. Also, the results for the cell viability with OCI-AML2 (SRSF2 genotype: P95H/wt) and with OCI-AML2 (SRSF2 genotype: wt/wt) were 101% and 93.3%, respectively.
As for `CCN(CC)c1ccc2c(-c3ccccc3C(=O)O)c3ccc(=[N+](CC)CC)cc-3oc2c1` [Rhodamine B], the cell viability is 51.1% and 54.3% in the test with K562 (SRSF2 genotype: SRSF2 P95H/wt); 53% in the test on K562 (SRSF2 genotype: SRSF2 wt/wt); 51.3% with MARIMO (SRSF2 genotype: SRSF2 P95H/wt); 59.4% with MARIMO (SRSF2 genotype: SRSF2 wt/wt); 48.5% with MOLM14 (SRSF2 genotype: SRSF2 P95H/wt); 61% with MOLM14 (SRSF2 genotype: SRSF2 wt/wt). Also, the cell viability was found to be 58.7% with OCI-AML2 (SRSF2 genotype: P95H/wt) and 49.6% in the test on OCI-AML2 (SRSF2 genotype: wt/wt).
With `O=S(=O)(O)NC1CCCCC1` [Cyclamic acid], the cell viability in the test on K562 (SRSF2 genotype: SRSF2 P95H/wt) is 102% and 96.3%; with K562 (SRSF2 genotype: SRSF2 wt/wt), 97.2%; in the test with MARIMO (SRSF2 genotype: SRSF2 P95H/wt), 100%; in the test with MARIMO (SRSF2 genotype: SRSF2 wt/wt) it was 111%; with MOLM14 (SRSF2 genotype: SRSF2 P95H/wt), 104%; with MOLM14 (SRSF2 genotype: SRSF2 wt/wt), 104%. In addition, the cell viability stood at 94.5% in the test on OCI-AML2 (SRSF2 genotype: P95H/wt) and 110% in the test on OCI-AML2 (SRSF2 genotype: wt/wt).
As to `CCN(CC)C(=O)/C(C#N)=C/c1cc(O)c(O)c([N+](=O)[O-])c1` [Entacapone], the cell viability with K562 (SRSF2 genotype: SRSF2 P95H/wt) was 101% and 105%; with K562 (SRSF2 genotype: SRSF2 wt/wt) it was 107%; in the test with MARIMO (SRSF2 genotype: SRSF2 P95H/wt), 101%; in the test on MARIMO (SRSF2 genotype: SRSF2 wt/wt), 102%; in the test on MOLM14 (SRSF2 genotype: SRSF2 P95H/wt), 102%; with MOLM14 (SRSF2 genotype: SRSF2 wt/wt) it was 102%. The values for the cell viability in the test on OCI-AML2 (SRSF2 genotype: P95H/wt) and with OCI-AML2 (SRSF2 genotype: wt/wt) were 114% and 97.4%, respectively.
For `N[C@@H](CC(=O)N1CCn2c(nnc2C(F)(F)F)C1)Cc1cc(F)c(F)cc1F` [Sitagliptin phosphate monohydrate], the cell viability in the test with K562 (SRSF2 genotype: SRSF2 P95H/wt) is 97.7% and 96.1%; with K562 (SRSF2 genotype: SRSF2 wt/wt) it was 102%; in the test with MARIMO (SRSF2 genotype: SRSF2 P95H/wt), 98.1%; with MARIMO (SRSF2 genotype: SRSF2 wt/wt) it was 110%; in the test on MOLM14 (SRSF2 genotype: SRSF2 P95H/wt), 102%; in the test with MOLM14 (SRSF2 genotype: SRSF2 wt/wt) it was 103%. Moreover, the figures for the cell viability in the test on OCI-AML2 (SRSF2 genotype: P95H/wt) and in the test on OCI-AML2 (SRSF2 genotype: wt/wt) were 109% and 117%, respectively.
